From PubChem BioAssay (NCI)
The panel holds about 83,000 compounds, 20% with a hit somewhere; the sample as a whole holds those more often.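 Treatment: one concentration, 48 hours, 96-well format. Scoring: percent growth, with anything below 10 considered active.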 Unmarked numbers belong to inactive results. Activity calls are given as the source filed them.

Key:
Test in all cases: NCI-60 one-dose screen, 48 h (100 = growth as untreated, 0 = no growth, -100 = all killed)
Conditions in all cases: 10 µM unless noted
[1] = system: BT-549 breast
[2] = system: MDA-MB-435 melanoma
[3] = system: SW-620 colon
[4] = system: MCF7 breast
[5] = system: HCT-116 colon
[6] = system: HCC-2998 colon
[7] = system: KM12 colon

Row | Structure (SMILES) | growth [1] | growth [2] | growth [3] | growth [4] | growth [5] | growth [6] | growth [7]
1 | CN1CCc2c(sc3ncnc(N/N=C/c4ccc(Cl)c(Cl)c4)c23)C1 | 42.2% | 11.6% | -68.4% (active) | -47.2% (active) | -64.5% (active) | -47.9% (active) | 22.8%
2 | O=c1[nH]c2ccc(Cl)cc2cc1CSc1ccccc1Nc1nccc(-c2ccc(Cl)cc2)n1 | 113% | 96.8% | 91.9% | 70.3% | 90.4% | 119% | 
3 | Clc1ccc2c(NCCCN3CCOCC3)c3oc4ccccc4c3nc2c1 | 104% | 36% | 21.8% | 16.6% | 20.1% | 50.4% | 
4 | O=C(N/N=C/c1ccco1)c1[nH]c2ccc(Br)cc2c1-c1ccccc1 | -17.1% (active) | 0.898% (active) | 24.8% | 10.7% | -12.9% (active) | 23% | 12.8%
5 | Cn1cc(-c2cc(N)n3nc(-c4cn(C)c5ccc(Cl)cc45)cc3n2)c2cc(Cl)ccc21 | 117% | 16.5% | 14.6% | 17.3% | 75.5% | 98.4% | 60.1%
6 | NC(=O)c1cc(-c2ccc3ncnc(N4CCc5cc(F)c(Cl)cc54)c3c2)cnc1N | -13.5% (active) | 25.2% | 35.9% | 11% | 19.3% | 37.5% | 29.9%
7 | N=C1CC(=O)NN1C(=O)CSc1nc2sc3c(c2c(=O)n1-c1ccc(Cl)cc1)CCCC3 | 102% | 106% | 98% | 91.8% | 99% | 116% | 104%
8 | O=C(N/N=C/c1ccc([N+](=O)[O-])o1)c1[nH]c2ccc(Br)cc2c1-c1ccccc1 | -32.1% (active) | -40.8% (active) | 10.5% | 7.95% (active) | -8.73% (active) | 2.07% (active) | 
9 | COc1cccc(COc2ccc(/C=C3/C(=O)Nc4cc(Cl)ccc43)cc2)c1 | 106% | 99.9% | 97.5% | 70.7% | 93.7% | 102% | 97.1%
10 | CCC/C=C/C=C/C(=O)N[C@@H](Cc1cc(F)cc(F)c1)C(=O)N[C@@H]1C(=O)N2CCC[C@H]2C(=O)N2CCCC[C@H]2C(=O)N[C@@H](C)C(=O)N2C[C@H](C)C[C@H]2C(=O)O[C@H]1C | 11.5% | 17% | 32.5% | 15% | 13.4% | 24.1% | 33.3%
11 | COc1cc(/C=C/C(=O)c2ccc(C)cc2)ccc1Oc1nc(NCCO)nc(N2CCOCC2)n1 | -58.8% (active) | 33.1% | 3.05% (active) | 9.07% (active) | -77.2% (active) | 93.8% | 20.2%
12 | CCCSc1nc(Nc2ccc(/C(C)=N\NC(N)=S)cc2)c(C#N)c(-c2ccc(OC)cc2)n1 | 82% | 70.7% | 103% | 69.1% | 45.3% | 110% | 84.7%
13 | CN(C)S(=O)(=O)c1oc(-c2ccccc2)nc1C#N | 64.4% | 78.9% | 0.559% (active) | 39.4% | 61.3% | 108% | 92.9%
14 | COC(=O)C(Cc1ccccc1)NS(=O)(=O)/N=C1\NC(=O)NC1=C(Cl)Cl (centres undefined) | 95.6% | 105% | 98.9% | 29.1% | 77.3% | 113% | 9.49% (active)
15 | Cc1cc(=O)oc2cc(OCCCOc3ccc(/C=C/C(=O)Nc4ccc(Cl)cc4)cc3)ccc12 | 64.4% | 61.1% | 27.2% | 35.1% | 64.8% | 69.6% | 
16 | N#Cc1nc(-c2ccccc2)oc1S(=O)(=O)N1CCN(CCc2ccccn2)CC1 | 107% | 22.9% | -24.2% (active) | 28% | 11.9% | 114% | 84.1%
17 | COc1ccc(-c2nc3ccc(-c4nnc(SCC(=O)Nc5ccc(C(=O)/C=C/c6ccc(Cl)cc6)cc5)o4)cc3[nH]2)cc1OC | 106% | 106% | 105% | 75.9% | 101% | 124% | 104%

Row | Structure (SMILES) | growth [1] | growth [2] | growth [3] | growth [4] | growth [5] | growth [6] | growth [7]
18 | Cc1ccccc1NC(=O)/C=C/c1ccc(OCCOc2ccc3c(C)cc(=O)oc3c2)cc1 | 87.8% | 90.4% | 98.6% | 85.7% | 97.7% | 114% | 
19 | COc1ccc(/C=C2\SC(=Nc3cc(C)on3)NC2=O)cc1 | 88.1% | 104% | 99% | 89.2% | 96.1% | 108% | 108%
20 | Clc1ccc2c(NCCCN3CCOCC3)c3oc4ccc(Cl)cc4c3nc2c1 | 81.3% | 69.6% | 27.5% | 22.2% | 23.4% | 10% | 48.4%
21 | CCCC(=O)NC(c1ccc(N(CC)CC)cc1)c1cc(C)c2cccnc2c1O (centres undefined) | 29.9% | 34.8% | 31.4% | 14.3% | 16.8% | 33.9% | 29.6%
22 | CSCCC(C(=O)O)N1C(=O)/C(=C/c2ccc(O)c(O)c2)SC1=S (centres undefined) | 110% | 102% | 102% | 93.4% | 99.5% | 108% | 103%
23 | C#Cc1nc(C2=C(C)C(OC(=O)CCC(=O)O)CC2)cs1 (centres undefined) | 102% | 106% | 113% | 87.6% | 114% | 109% | 79.2%
24 | Cc1cc(C(NC(=O)CCCCCNc2cccc3c2C(=O)N(C2CCC(=O)NC2=O)C3=O)c2cccnc2)c(O)c2ncccc12 (centres undefined) | -30.8% (active) | 30.7% | 13.3% | 12.2% | 24.8% | 2.27% (active) | 
25 | COc1cc(-c2nc3ccc(-c4nnc(SCC(=O)Nc5ccc(C(=O)/C=C/c6ccc(Cl)cc6)cc5)o4)cc3[nH]2)cc(OC)c1OC | 84.4% | 99% | 100% | 59.1% | 81.5% | 120% | 
26 | C[C@@H](Nc1c(C#N)cnc2ccc(-c3cnc(N)nc3)cc12)c1ccccc1 | -14.1% (active) | 11% | 14.9% | 10.9% | 5.6% (active) | 32% | 18.6%
27 | Cn1ccnc1C(=O)/C=C/c1ccc(NC(=O)Nc2ccc(F)cc2)cc1 | 30.1% | 35.4% | 42.1% | 10.3% | 17.1% | 29.8% | 36.5%
28 | Nc1c(C(=O)c2ccc(Br)cc2)oc2nc(-c3cnccn3)cc(-c3cccs3)c12 | 103% | 102% | 98.8% | 77.6% | 96.8% | 113% | 99.8%
29 | O=C1Nc2cc(Cl)ccc2/C1=C\c1ccc(OCc2ccc([N+](=O)[O-])cc2)cc1 | 77.5% | 80.2% | 76.8% | 61.3% | 68.2% | 82.8% | 64.6%
30 | OC1CCN(CCCOc2c3ccccc3nc3c2oc2ccccc23)CC1 | 7.19% (active) | -10.5% (active) | 1.37% (active) | 0.978% (active) | 3.79% (active) | -12.4% (active) | 5.22% (active)
31 | CN(C)CCCOc1c2ccc(Cl)cc2nc2c1oc1ccccc12 | 8.05% (active) | -51.9% (active) | 9.59% (active) | -18.6% (active) | 1.47% (active) | -58.1% (active) | 
32 | N#Cc1nc(-c2ccccc2)oc1S(N)(=O)=O | 67.6% | 42.5% | 21.1% | 30.9% | 46.8% | 110% | 83.9%
33 | NS(=O)(=O)c1ccc(Nc2nc(Nc3ccccc3)nc(-n3nc(-c4ccccc4)cc3-c3ccccc3)n2)cc1 | 52.7% | 26.9% | 38.2% | 6.85% (active) | 10.5% | 43.1% | 9.22% (active)
34 | CS(=O)(=O)c1ccc(-c2nc3ccccn3c2C=Nc2ccc(Cl)cc2)cc1 | 74.3% | 56.7% | 63% | 87.7% | 52.1% | 95.8% | 
